From PubChem BioAssay (Tox21) come the findings set out here.

Experiment [1] can be described thus: qHTS assay to identify small molecule antagonists of the thyroid receptor (TR) signaling pathway - cell viability counter screen (AID 743064). Note: nearly all actives have a fitted effect of over 50% in size. Note: potency is the fitted concentration of half-maximal effect. A digest of the protocol: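 Rat GH3 pituitary tumor cells stably expressing two TR response elements driving luciferase were plated, rested 4 h, then dosed with library compounds and T3 (1 nM final). After 23.5 h at 37 °C, CellTiter-Fluor was added for 30 min and fluorescence recorded.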

A short description of experiment [2]: qHTS assay to identify small molecule antagonists of the thyroid receptor (TR) signaling pathway (AID 743065). Note: nearly all actives have a fitted effect of over 55% in size. Note: potency is the fitted concentration of half-maximal effect. The procedure, abridged:
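GH3.TRE-Luc rat pituitary cells (two TREs driving luciferase) were dosed with compound, then stimulated with 1 nM T3 (final) for 23.5 h at 37 C. ONE-Glo luminescence was the read-out, with CellTiter-Fluor fluorescence as the cytotoxicity counter-screen.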

The test system of experiment [3] is thyroid hormone receptor (rat, GH3 cells). Description: qHTS assay to identify small molecule agonists of the thyroid receptor (TR) signaling pathway (AID 743066; calls by dose curve).
Experiment [4] deals with Estrogen receptor (Homo sapiens) (UniProt P03372). Briefly: qHTS assay to identify small molecule antagonists of the estrogen receptor alpha (ER-alpha) signaling pathway (AID 743069; active = well fitted curve in the direction sought with a large enough effect in the signal ratio in the repeat runs, not every such curve was filed as active; the % refers to the signal ratio). The procedure, abridged: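 Reporter cells (ER-alpha-bla, HEK293 background) are conditioned overnight in stripped-serum medium (2% charcoal-stripped FBS). Compound and 17beta-estradiol exposure runs 18 hr at 37C, 5% CO2.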
Estrogen receptor (Homo sapiens), sequence (P03372 whole entry, looked up): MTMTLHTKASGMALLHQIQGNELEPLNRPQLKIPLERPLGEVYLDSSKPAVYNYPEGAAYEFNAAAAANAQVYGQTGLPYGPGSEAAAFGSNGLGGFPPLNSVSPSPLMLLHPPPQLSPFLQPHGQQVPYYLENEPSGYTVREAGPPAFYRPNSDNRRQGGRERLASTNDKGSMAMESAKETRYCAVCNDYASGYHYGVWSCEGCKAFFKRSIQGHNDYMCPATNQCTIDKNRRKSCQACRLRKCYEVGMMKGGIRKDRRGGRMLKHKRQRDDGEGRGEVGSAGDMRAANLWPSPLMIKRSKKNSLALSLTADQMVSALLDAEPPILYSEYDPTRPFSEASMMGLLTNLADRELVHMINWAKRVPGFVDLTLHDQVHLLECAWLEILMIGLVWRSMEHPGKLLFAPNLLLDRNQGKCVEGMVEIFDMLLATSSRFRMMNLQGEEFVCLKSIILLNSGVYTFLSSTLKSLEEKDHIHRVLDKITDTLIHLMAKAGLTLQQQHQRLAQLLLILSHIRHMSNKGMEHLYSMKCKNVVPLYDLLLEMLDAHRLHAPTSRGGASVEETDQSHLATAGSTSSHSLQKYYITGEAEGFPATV

For experiment [5] the target is unchanged. Description: qHTS assay to identify small molecule agonists of the estrogen receptor alpha (ER-alpha) signaling pathway (AID 743075; calls by dose curve;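 note: HEK293 GripTite cells with ER-alpha and UAS-driven beta-lactamase reporter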).
Experiment [6] shares this target. Description: qHTS assay to identify small molecule agonists of the estrogen receptor alpha (ER-alpha) signaling pathway using the BG1 cell line (AID 743079). Note: nearly all actives have a fitted effect of over 20% in size.
Experiment [7] in a line: qHTS assay to identify small molecule antagonists of the estrogen receptor alpha (ER-alpha) signaling pathway using the BG1 cell line (AID 743080; calls by dose curve;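 note: BG1 cells stimulated with 17beta-estradiol alongside compound; nearly all actives have a fitted effect of over 25% in size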; note: potency is the fitted concentration of half-maximal effect). A digest of the protocol:
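Seeding, 24 h rest, compound transfer from DMSO, 17beta-estradiol addition, 21.5 h incubation, CellTiter-Fluor (30 min, 37 C), then ONE-Glo (30 min, room temperature): this sequence was run on BG1-Luc-4E2 reporter cells.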

Experiment [8] can be described thus: qHTS assay to identify small molecule antagonists of the estrogen receptor alpha (ER-alpha) signaling pathway using the BG1 cell line - cell viability counter screen (AID 743081).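 Note: compound given together with 17beta-estradiol as the ER stimulus; nearly all actives have a fitted effect of over 45% in size.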 Note: potency is the fitted concentration of half-maximal effect.
The next experiment has as its target Aromatase (Homo sapiens) (UniProt P11511). Description: qHTS assay to identify aromatase inhibitors (AID 743083). Note: nearly all actives have a fitted effect of over 55% in size. Note: potency is the fitted concentration of half-maximal effect.
Experiment [9] is described as follows: qHTS assay to identify small molecule antagonists of the estrogen receptor alpha (ER-alpha) signaling pathway - cell viability counter screen (AID 743074; calls by dose curve;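 note: HEK293 cells carrying ER-alpha-UAS-bla reporter stimulated with 17beta-estradiol; nearly all actives have a fitted effect of over 45% in size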).

Where “and” joins values, the source holds several entries; their conditions need not be identical. Identical values can stand only once. Results filed as inconclusive are left out. Some structures have more than one record in an assay (separate samples or runs), and their calls can disagree. Calls of active or inactive are those of the source. Unless noted, calls come from the whole dose curve; as a rule, active = well fitted curve in the direction sought with a large enough effect in the repeat runs; inconclusive = weak or mixed curves; inactive = no such curve, though single readings can be large; an effect the other way counts as inactive or inconclusive.

Aromatase (Homo sapiens), sequence (P11511 whole entry, looked up): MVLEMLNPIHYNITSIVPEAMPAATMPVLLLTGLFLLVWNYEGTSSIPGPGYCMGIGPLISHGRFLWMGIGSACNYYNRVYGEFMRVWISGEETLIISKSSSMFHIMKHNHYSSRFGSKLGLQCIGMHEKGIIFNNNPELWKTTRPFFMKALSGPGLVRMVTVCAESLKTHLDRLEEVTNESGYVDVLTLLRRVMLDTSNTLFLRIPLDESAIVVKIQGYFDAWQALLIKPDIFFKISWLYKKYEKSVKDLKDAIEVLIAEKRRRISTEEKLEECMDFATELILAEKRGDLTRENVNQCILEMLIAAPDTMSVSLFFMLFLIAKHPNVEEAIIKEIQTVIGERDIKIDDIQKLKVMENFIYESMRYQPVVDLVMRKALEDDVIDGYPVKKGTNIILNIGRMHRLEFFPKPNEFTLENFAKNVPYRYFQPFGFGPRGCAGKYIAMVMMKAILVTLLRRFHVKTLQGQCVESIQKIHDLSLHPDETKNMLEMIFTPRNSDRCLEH

Take `NS(=O)(=O)c1cc2c(cc1Cl)NC=NS2(=O)=O`: the Potency result in experiment [1], in [2], in experiment [4], in experiment [5], in experiment [6] and in experiment [7] was “inactive” each time. Also, the Potency result (in experiment [8]; with Aromatase (Homo sapiens)) was “inactive” in each case. For the same molecule, the molecule was called inactive in [3].
As for `OC1CCCC1`, the Potency entry in [1], in [2], in experiment [4], in [9], in experiment [5] and in experiment [6] was “inactive” throughout. In addition, the Potency result (in experiment [7]; in experiment [8]; in the experiment with Aromatase (Homo sapiens)) was “inactive” each time. Moreover, in experiment [3], the outcome was inactive.
Regarding `C=C(C)C(=O)OCCCCCCCCCCCC`, the Potency result in experiment [1], in experiment [2], in experiment [4], in experiment [9], in experiment [5] and in [6] was “inactive” each time. The Potency result (in experiment [7]; in [8]; with Aromatase (Homo sapiens)) was “inactive” throughout. In addition, the molecule was called inactive in experiment [3].
Regarding `O=C1CCCCC1`, the Potency entry in experiment [1], in experiment [2], in [4], in experiment [5], in experiment [6] and in [7] was “inactive” in each case. The Potency result (in [8]; with Aromatase (Homo sapiens)) was “inactive” throughout. In addition, in [3], the outcome was inactive.
`CC#C[C@]1(O)CC[C@H]2[C@@H]3CCC4=CC(=O)CCC4=C3[C@@H](c3ccc(N(C)C)cc3)C[C@@]21C`: the Potency is 9.44 µM (active) and 34.4 µM (active) in experiment [1]; 4.73 µM (active) and 24.3 µM (active) in experiment [2]; 16.8 µM (active) and 68.6 µM (active) in experiment [7]; 11.9 µM (active) and 30.6 µM (active) with Aromatase (Homo sapiens). Besides, in experiment [3], the result was inactive. Besides, the Potency entry in experiment [9], in experiment [5] and in experiment [8] was “inactive” each time.
For `NC(=O)/N=N/C(N)=O`, the Potency entry in experiment [1], in experiment [2], in experiment [4], in experiment [5], in [6] and in [7] was “inactive” in each case. For the same molecule, the Potency entry (in experiment [8]; with Aromatase (Homo sapiens)) was “inactive” in each case. Moreover, the molecule was classed as inactive in [3].
In the case of `C=C1C2CCC(C2)C1(C)C` (stereo not drawn), the Potency result in experiment [1], in experiment [2], in [4], in experiment [9], in experiment [5] and in experiment [6] was “inactive” in each case. Moreover, the Potency entry (in experiment [7]; in experiment [8]; with Aromatase (Homo sapiens)) was “inactive” in each case. Moreover, the molecule was called inactive in experiment [3].
As for `Cc1cc(=O)[nH]c(C(C)C)n1`, the Potency result in experiment [1], in experiment [2], in experiment [4], in experiment [9], in [5] and in experiment [6] was “inactive” in each case. Also, the Potency result (in experiment [7]; in experiment [8]; in the experiment with Aromatase (Homo sapiens)) was “inactive” each time. For the same molecule, in experiment [3], the call was inactive.
As for `O=C(O)c1cc(-c2ccccc2)nc2ccccc12`, the Potency entry (in experiment [1]; in experiment [2]; in experiment [9]; in experiment [8]; with Aromatase (Homo sapiens)) was “inactive” throughout. Besides, the molecule was classed as inactive in experiment [3].
On to `OCCOCCOCCOCCO`, for which the Potency entry in experiment [1], in experiment [2], in [4], in [9], in experiment [5] and in experiment [6] was “inactive” throughout. In addition, the Potency entry (in experiment [7]; in [8]; with Aromatase (Homo sapiens)) was “inactive” in each case. In experiment [3], the result was inactive.
Consider `Cc1cc(O)c2c(c1)C(=O)c1cc(O)cc(O)c1C2=O`, for which the Potency result in experiment [1] was “inactive and 30.6 µM (active)”; in experiment [2], 23.8 µM (active) and 15.4 µM (active); in [8] it was 29.9 µM (active) and 24.3 µM (active); in the experiment with Aromatase (Homo sapiens) it was 23.8 µM (active) and 54.5 µM (active). The call in [3] was inactive. In addition, the Potency result in [4], in experiment [9] and in experiment [7] was “inactive” in each case.
Turning to `O=S(=O)(O)CCS`, the Potency entry in experiment [1], in experiment [2], in [4], in experiment [9], in [5] and in experiment [6] was “inactive” each time. Also, the Potency result (in [7]; in [8]; with Aromatase (Homo sapiens)) was “inactive” in each case. Further, the outcome in [3] was inactive.
On to `CC1Cc2ccccc2N1NC(=O)c1ccc(Cl)c(S(N)(=O)=O)c1` (stereo not drawn), for which the Potency result in experiment [1], in experiment [2], in experiment [4], in [9], in experiment [5] and in experiment [6] was “inactive” throughout. For the same molecule, the Potency entry (in experiment [7]; in [8]; in the experiment with Aromatase (Homo sapiens)) was “inactive” each time. Besides, the molecule was called inactive in experiment [3].
Take `C[C@@H](O)[C@H]1C(=O)N2C(C(=O)O)=C(S[C@@H]3CN[C@H](C(=O)N(C)C)C3)[C@H](C)[C@H]12`: the Potency result (in [1]; in experiment [2]; in experiment [9]; in experiment [8]; in the experiment with Aromatase (Homo sapiens)) was “inactive” throughout. For the same molecule, the result in experiment [3] was inactive.
As to `O=[N+]([O-])c1cccc(Cl)c1`, the Potency entry in experiment [1], in experiment [2], in experiment [4], in experiment [9], in experiment [5] and in [6] was “inactive” in each case. The Potency result (in experiment [7]; in experiment [8]; with Aromatase (Homo sapiens)) was “inactive” in each case. In experiment [3], the molecule was called inactive.
For `c1ccc2ccccc2c1`, the Potency entry in experiment [1], in experiment [2], in experiment [4], in [9], in experiment [5] and in [6] was “inactive” each time. Besides, the Potency entry (in experiment [7]; in [8]; with Aromatase (Homo sapiens)) was “inactive” each time. In experiment [3], the result was inactive.
On to `CC(C)Cc1ccccc1`, for which the Potency entry in experiment [1], in experiment [2], in [4], in experiment [9], in [5] and in experiment [6] was “inactive” throughout. Further, the Potency result (in experiment [7]; in experiment [8]; in the experiment with Aromatase (Homo sapiens)) was “inactive” in each case. Besides, the molecule was classed as inactive in experiment [3].
In the case of `ClC1=C(Cl)C(Cl)(Cl)C(Cl)=C1Cl`, the Potency entry in [1], in experiment [4], in experiment [5], in experiment [6], in experiment [7] and in experiment [8] was “inactive” in each case. The Potency is 54.5 µM (active) in [2]; “inactive and 48.6 µM (active)” in the experiment with Aromatase (Homo sapiens). In addition, in experiment [3], the call was inactive.
`COC(=O)c1ccc(C(=O)OC)cc1`: the Potency entry in [1], in [2], in experiment [4], in experiment [9], in [5] and in experiment [6] was “inactive” throughout. Moreover, the Potency result (in [7]; in experiment [8]; in the experiment with Aromatase (Homo sapiens)) was “inactive” in each case. For the same molecule, the outcome in experiment [3] was inactive.
With `CC(=O)Nc1ccc(C(=O)O)cc1`, the Potency result in experiment [1], in experiment [2], in experiment [4], in experiment [9], in [5] and in [6] was “inactive” each time. In addition, the Potency entry (in [7]; in experiment [8]; with Aromatase (Homo sapiens)) was “inactive” throughout. The result in [3] was inactive.
For the molecule `CCCCOCCOCCOC(=O)CCCCC(=O)OCCOCCOCCCC`, the Potency entry in experiment [1], in [2], in experiment [4], in experiment [9], in experiment [5] and in experiment [6] was “inactive” each time. Also, the Potency entry (in [7]; in experiment [8]; with Aromatase (Homo sapiens)) was “inactive” each time. Also, the outcome in experiment [3] was inactive.
For `CCc1ccccc1O`, the Potency entry in experiment [1], in [2], in [4], in experiment [5], in [6] and in experiment [7] was “inactive” in each case. The Potency entry (in [8]; with Aromatase (Homo sapiens)) was “inactive” in each case. In addition, in experiment [3], the call was inactive.
